The text below walks through data of PubChem BioAssay (NCI).

About 83,000 compounds went through this panel and 20% of them were active in at least one assay; those are over-represented in the sample as a whole.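 For each line, cells grew in 96-well plates with the test compound present at a single concentration for 48 hours.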 A number with no mark means an inactive call. Calls of active or inactive are those of the source. The calls were made as follows: active = growth percent below 10; inactive = the rest.

Test in all cases: NCI-60 one-dose screen, 48 h (100 = growth as untreated, 0 = no growth, -100 = all killed)
Common to all, as to conditions: 10 µM unless noted

Experiment [1] concerns NCI-H23 lung.
The test system of experiment [2] is NCI-H226 lung.
Experiment [3] relates to NCI-H322M lung.
Experiment [4] concerns HOP-62 NSCLC.
Experiment [5] deals with NCI-H460 lung.
In experiment [6] the test system is HOP-92 NSCLC.
The subject of experiment [7] is NCI-H522 lung.
The subject of experiment [8] is A549/ATCC NSCLC.
Experiment [9] deals with 786-0 renal.
For experiment [10], the system named is COLO 205 colon.
The test system of experiment [11] is DU-145 prostate.
The test system of experiment [12] is K-562 leukemia.
For experiment [13], the system named is MALME-3M melanoma.
Experiment [14] concerns MDA-MB-231 breast.
Experiment [15] has as its system SF-268 CNS.
The subject of experiment [16] is SF-295 CNS.
Experiment [17] has as its system SF-539 CNS.
Experiment [18] has as its system UACC-257 melanoma.
In experiment [19] the test system is M14 melanoma.

As for `Clc1ccc(C2CC(c3cccc(Nc4ccncc4)c3)=NN2c2ccc(Cl)cc2)cc1` (stereo unspecified), the growth in experiment [1] is 47.7%; in [2], 91.9%; in [3] it was 54.9%; in experiment [4], -44.4% (active); in experiment [5], -81% (active); in experiment [6], 46.3%. The growth was -44% (active) in [7]; 9.48% (active) in experiment [8]; -71.7% (active) in [9]; -61.5% (active) in experiment [10]; 17.6% in [11]; -1.93% (active) in experiment [12]. The growth in experiment [13] was -64.4% (active); in [14], 19%; in experiment [15], 60.2%; in experiment [16], -79.2% (active); in experiment [17], 71.2%; in experiment [18], 64.7%. The growth in experiment [19] is -80.1% (active).

Consider `COc1ccc(-c2nn(Cc3ccccc3)c3c2-c2oncc2CC3)cc1OC`, for which the growth in [1] was 105%; in experiment [2], 131%; in experiment [3], 112%; in [4], 120%; in [5], 95.6%; in experiment [6], 49.4%. Further, the growth was 98.9% in [7]; 96.8% in experiment [8]; 97.8% in experiment [9]; 136% in experiment [10]; 97.4% in experiment [11]; 90.5% in [12]. The growth in [13] is 138%; in [14], 77.8%; in experiment [15] it was 104%; in [16] it was 96.5%; in [17] it was 93.3%; in [18], 89.9%. The growth in experiment [19] is 127%.

Turning to `C=C(C)[C@H]1CC/C(C)=C/CC[C@]2(C)O[C@H]2CC/C(COC(=O)[C@@H](OC(C)=O)[C@H](NC(=O)c2ccccc2)c2ccccc2)=C\[C@@H]1O`, the growth in [1] is 98.5%; in experiment [2] it was 95%; in experiment [3], 104%; in experiment [4] it was 97.6%; in [5], 89%; in experiment [6], 59.4%. In addition, the growth in [7] is 59.5%; in experiment [8], 87.3%; in experiment [9] it was 85.1%; in [10], 113%; in [11] it was 102%; in experiment [12], 129%. In addition, the growth in experiment [13] is 100%; in experiment [14], 88.5%; in experiment [15], 90.2%; in [16], 88.8%; in experiment [17], 87.2%; in experiment [18], 83.1%. Also, in experiment [19], the growth is 90.6%.

For `Fc1ccc(C2CC(c3cccc(Nc4ccncc4)c3)=NN2c2cc(Cl)cc(Cl)c2)cc1` (stereo unspecified), the growth in experiment [1] is 80.2%; in experiment [2] it was 90.5%; in [3] it was 73%; in experiment [4], 44.4%; in experiment [5], -75.5% (active); in [6], 58.3%. Also, the growth is 73% in [7]; 29.1% in experiment [8]; 102% in [9]; -54.5% (active) in experiment [10]; 30.2% in experiment [11]; 0.115% (active) in experiment [12]. Further, the growth was 15.3% in [13]; 61.4% in experiment [14]; 72.4% in [15]; 63.3% in [16]; 83% in [17]; 85.9% in [18]. The growth in experiment [19] was 104%.

Turning to `O=C(CN1CCOCC1)Nc1ccc2ncnc(Nc3ccc(Oc4cccc(F)c4)c(Cl)c3)c2c1`, the growth in [1] is 96.7%; in experiment [2], 89.8%; in experiment [3] it was 20.1%; in [4] it was 84.9%; in [5] it was 80.2%; in experiment [6] it was 67.4%. In addition, the growth in experiment [7] is 20.7%; in experiment [8] it was 66.3%; in experiment [9] it was 74.3%; in experiment [10], 91.7%; in experiment [11] it was 48.3%; in [12] it was 56.8%. In addition, the growth in experiment [13] was 88.3%; in [14], 74.3%; in experiment [15] it was 70.9%; in [16] it was 84.2%; in experiment [17] it was 85%; in experiment [18], 89.1%. Moreover, in [19], the growth was 74.5%.

For the molecule `C#Cc1cccc(NC(=O)Nc2cccc(N=C=S)c2)c1`, the growth in experiment [1] was 99.3% [8.25 µM]; in experiment [2] it was 101% [8.25 µM]; in [3] it was 95.1% [8.25 µM]; in experiment [4], 115% [8.25 µM]; in experiment [5], 112% [8.25 µM]; in [6] it was 106% [8.25 µM]. Further, the growth is 90.9% [8.25 µM] in experiment [7]; 90.8% [8.25 µM] in [8]; 95.4% [8.25 µM] in experiment [9]; 130% [8.25 µM] in experiment [10]; 107% [8.25 µM] in experiment [11]; 107% [8.25 µM] in experiment [12]. The growth in [13] was 90.6% [8.25 µM]; in experiment [14], 94.5% [8.25 µM]; in experiment [15], 95.4% [8.25 µM]; in experiment [16], 101% [8.25 µM]; in [17] it was 102% [8.25 µM]; in experiment [18], 102% [8.25 µM]. For the same molecule, in experiment [19], the growth is 98.5% [8.25 µM].

For the molecule `CC(=O)N1N=C(c2cccc(Nc3ccncc3)c2)CC1c1ccccc1` (stereo unspecified), the growth was 93.3% in [1]; 95.3% in [2]; 93.3% in experiment [3]; 92.5% in [4]; 95.1% in [5]; 55.9% in experiment [6]. Also, the growth in [7] is 91.7%; in experiment [8], 85.2%; in experiment [9] it was 4.92% (active); in [10] it was 81.5%; in [11] it was 99.5%; in [12], 11.8%. Moreover, the growth in experiment [13] was 76.7%; in experiment [14], 83.9%; in experiment [15], 91%; in experiment [16], 87.5%; in experiment [17], 80.9%; in [18], 92.6%. Also, the growth in [19] is -76.2% (active).

In the case of `O=C1Nc2c(ccc(Cl)c2Cl)/C1=C/c1ccc([N+](=O)[O-])cc1`, the growth in [1] was 91.3%; in experiment [2], 159%; in [3] it was 84.9%; in [4], 90.6%; in experiment [5], 107%; in experiment [6], 95.5%. The growth is 88.7% in experiment [7]; 29.2% in experiment [8]; 59.7% in [9]; 114% in experiment [10]; 108% in [11]; 89.5% in experiment [12]. The growth in experiment [13] was 84.4%; in [14] it was 94.2%; in experiment [15] it was 93.3%; in experiment [16], 76.7%; in experiment [17], 95.4%; in experiment [18], 72%. Besides, the growth in experiment [19] was 104%.

On to `C/C(=C(/c1ccccc1)c1ccc(OCC(O)CN2CCOCC2)cc1)c1ccccc1` (stereo unspecified), for which the growth in [1] was 101%; in experiment [2], 96.6%; in experiment [3], 95.4%; in experiment [4], 90.1%; in experiment [5] it was 92.6%; in experiment [6], 80.2%. The growth in [7] is 73.3%; in experiment [8], 87.2%; in [9], 67.1%; in experiment [10], 69.4%; in experiment [11], 98.1%; in [12], 19.7%. Moreover, the growth in [13] is 75.3%; in experiment [14] it was 104%; in [15] it was 104%; in experiment [16] it was 108%; in [17] it was 74.2%; in experiment [18], 93.4%. Besides, the growth in [19] was -45.1% (active).

`COc1cc(CNC(=O)CCCCC[P+](c2ccccc2)(c2ccccc2)c2ccccc2)c(OC)c2c1OCO2`: the growth in experiment [1] was 66.9%; in [2] it was 88.3%; in experiment [3], 96.8%; in experiment [4], 90.1%; in experiment [5], 78.6%; in [6], 23.5%. Besides, the growth is 52.9% in experiment [7]; 87.8% in experiment [8]; 96.3% in experiment [9]; 45.8% in experiment [10]; 81.1% in experiment [11]; 20.8% in experiment [12]. Moreover, the growth in [13] is 55.5%; in experiment [14] it was 72.8%; in experiment [15], 66.9%; in [16] it was 87.2%; in [17], 73.1%; in experiment [18], 21.2%. The growth in [19] is 76.2%.

For `CN1CCN(CCCNc2nccc(-c3c(-c4ccc(F)c(O)c4)nc4sccn34)n2)S1(=O)=O`, the growth in [1] is 94.2%; in experiment [2] it was 105%; in experiment [3], 115%; in experiment [4] it was 104%; in experiment [5], 101%; in [6], 70.7%. The growth in experiment [7] is 74.4%; in [8], 103%; in experiment [9] it was 126%; in experiment [10], 29.8%; in [11], 97.7%; in experiment [12], 66%. The growth in experiment [13] is -10.4% (active); in experiment [14] it was 70.8%; in experiment [15], 104%; in [16], 101%; in [17], 113%; in experiment [18] it was 33.8%. Also, the growth in experiment [19] was 20%.

For the molecule `COc1ccccc1/C=N/NC1=NC2C(N1)N(C)C(=O)N2C` (stereo unspecified), the growth in experiment [1] is 100%; in experiment [2] it was 90.4%; in experiment [3] it was 95.5%; in [4], 92%; in experiment [5] it was 102%; in [6], 93.5%. Moreover, the growth in experiment [7] is 103%; in experiment [8] it was 102%; in [9] it was 102%; in [10], 101%; in experiment [11], 112%; in experiment [12] it was 99.5%. Also, the growth in experiment [13] is 93.6%; in experiment [14], 99.8%; in experiment [15], 101%; in experiment [16] it was 104%; in experiment [17], 97.6%; in experiment [18] it was 98.3%. The growth in experiment [19] was 99.7%.

With `COc1ccc(-c2nc(N/N=C/c3cccc(O)c3)nc(N3CCOCC3)c2C#N)cc1`, the growth in experiment [1] was 99.5%; in experiment [2], 98.1%; in experiment [3], 95%; in experiment [4] it was 90.7%; in experiment [5] it was 83.8%; in experiment [6], 47.7%. Further, the growth in [7] is 79.1%; in [8] it was 81.7%; in experiment [9] it was 44.1%; in [10], 74.1%; in experiment [11], 56%; in [12] it was 58.3%. In addition, the growth was 65.9% in experiment [13]; 74.9% in experiment [14]; 78.8% in [15]; 69.7% in experiment [16]; 54.5% in experiment [17]; 57.9% in [18]. Moreover, the growth in [19] was 57.5%.

Take `COc1ccc(C(O)c2cc3c(N)c(C(=O)Nc4ccc(Br)cc4)sc3nc2C)cc1` (stereo unspecified): the growth was 38.1% in [1]; 42.4% in experiment [2]; 39.4% in [3]; 23% in experiment [4]; 6.2% (active) in experiment [5]; 44.1% in [6]. Further, the growth in experiment [7] was 6.85% (active); in experiment [8], 24.3%; in experiment [9], 50.3%; in experiment [10], 11.3%; in experiment [11], -4.27% (active); in [12], 3.49% (active). Also, the growth is 24.8% in experiment [13]; 54.1% in experiment [14]; 45.4% in experiment [15]; 21.6% in [16]; 27.2% in [17]; 32.3% in experiment [18]. Besides, in experiment [19], the growth was 3.91% (active).
